Hits are enriched below; roughly 1.1% of the tested compounds scored in any of these assays.
NR5A2 inv ag: NR5A2 inverse agonism in reporter assay | 360,000 compounds, 0.13% hits | AID 602396 | HEK293T StAR-luciferase reporter, LRH-1 transfected, 24 h | O00482 | inhibition, % at 3.6 µM;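 active means inhibition above the mean inhibition of all tested compounds plus 3 SD, cut at about 73% in these data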
Target sequence (O00482 whole entry, looked up): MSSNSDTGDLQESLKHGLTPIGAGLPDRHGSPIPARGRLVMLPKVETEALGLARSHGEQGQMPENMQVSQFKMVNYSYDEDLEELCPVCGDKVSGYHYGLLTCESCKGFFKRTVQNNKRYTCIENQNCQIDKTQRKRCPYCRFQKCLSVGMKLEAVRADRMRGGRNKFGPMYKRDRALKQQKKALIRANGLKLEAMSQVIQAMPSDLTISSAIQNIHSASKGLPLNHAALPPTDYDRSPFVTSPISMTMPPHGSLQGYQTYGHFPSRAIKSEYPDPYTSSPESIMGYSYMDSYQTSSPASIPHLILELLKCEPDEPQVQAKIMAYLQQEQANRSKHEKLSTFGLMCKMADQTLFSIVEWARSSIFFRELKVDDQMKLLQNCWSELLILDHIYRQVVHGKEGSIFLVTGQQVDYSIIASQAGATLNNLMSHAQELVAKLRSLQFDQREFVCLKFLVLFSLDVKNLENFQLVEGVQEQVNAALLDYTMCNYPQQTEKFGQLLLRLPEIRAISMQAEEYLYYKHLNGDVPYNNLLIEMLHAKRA
SRC1 inh: inhibitors of human steroid receptor coactivator 1 (SRC1); Q15788; HEK293 GAL4-SRC1 luciferase reporter, luminescence; inhibition, % at 3.6 µM; 360,000 compounds, 0.12% hits; AID 588354;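 active means inhibition above the campaign mean plus 3 SD, with each screening campaign given its own cutoff, cut at about 60% in these data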
NCOA3 inh: inhibits human SRC3 coactivator | Q9Y6Q9 | HEK293 GAL4-SRC3 luciferase reporter, luminescence | inhibition, % at 3.6 µM | 360,000 compounds, 0.17% hits;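 active means inhibition above a per-campaign cutoff, the mean of all compounds plus 3 SD, cut at about 60% in these data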;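 further: higher means less SRC3-driven luciferase light from the GAL4 reporter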
NR2F2 inh: NR2F2 (human) inhibition, primary screen; AID 686940; inhibition, % at 8.6 µM; HEK293T NGFI-A luciferase reporter, luminescence; 370,000 compounds, 0.7% hits;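 active means inhibition above a per-plate cutoff, mean inhibition of test wells between control levels plus 3 SD, cut at about 38% in these data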;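 further: cells cotransfected with COUP-TFII expression vector driving the NGFI-A reporter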
SRC2 inh: human SRC2 (NCOA2) inhibition; HEK293 GAL4-SRC2 luciferase reporter, luminescence; inhibition, % at 9 µM; 370,000 compounds, 0.17% hits; AID 651957;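 active means inhibition above the mean inhibition of all tested compounds plus 3 SD, set per campaign, cut at about 52% in these data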
GalR3 antag: antagonists of human GalR3. O60755. HEK293 GalR3-CNG cAMP membrane potential fluorescence; galR3 body fused to GalR1 C-terminus. inhibition, % at 3 µM. 360,000 compounds, 0.44% hits;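 active means inhibition above the screen-wide average plus 3 SD, cut at about 13% in these data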;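 further: forskolin and galanin both at EC90 stimulate the cells; cAMP rise reported by CNG channel membrane potential dye signal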
GalR3 antag conf: confirmation of human galanin receptor 3 antagonists. shares compounds with GalR3 antag. HEK293 GalR3 CNG cAMP biosensor, membrane potential fluorescence; galR3 fused to GalR1 carboxy tail; challenged with forskolin and galanin at EC90. inhibition, % at 3 µM. 1,600 compounds, 59% hits. AID 652245;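 active means inhibition above the primary screen's cutoff, the mean inhibition of all screened compounds plus 3 SD, cut at about 13% in these data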
HEK-CNG parental: parental cell agonism counter-screen for GalR3 antagonists; shares compounds with GalR3 antag; HEK293-CNG parental cells, cAMP membrane potential fluorescence; normalised: DMSO wells 0%, forskolin wells 100%; activation, % at 3 µM; 1,600 compounds, 10% hits; in the data active means activation above about 1.3%
Hits are given with their value.

`COc1ccccc1NC(=O)c1ccc(S(=O)(=O)N2CCCC2)cc1` gave NR5A2 inv ag inactive, SRC1 inh inactive, NCOA3 inh inactive, NR2F2 inh inactive, SRC2 inh inactive and GalR3 antag inactive.
CNC[C@@H]1Oc2ccc(NC(=O)Nc3ccccc3)cc2C(=O)N([C@@H](C)CO)C[C@H]1C was read as NR5A2 inv ag inactive, SRC1 inh inactive, NCOA3 inh inactive, NR2F2 inh inactive, SRC2 inh inactive and GalR3 antag inactive.
`CCCNC(=O)c1csc2c1CCCCC2` gave NR5A2 inv ag inactive, SRC1 inh inactive, NCOA3 inh inactive, NR2F2 inh inactive, SRC2 inh inactive and GalR3 antag inactive.
For Cc1cc(C(=O)COC(=O)c2ccc3c(c2)NC(=O)CS3)c(C)n1CC1CCCO1 (configuration not stated) the results were NR5A2 inv ag inactive, SRC1 inh inactive, NCOA3 inh inactive, NR2F2 inh inactive, SRC2 inh inactive, GalR3 antag 22.9, GalR3 antag conf 17.8 and HEK-CNG parental inactive.
COc1ccc(N=C2SCC(=O)N2CCc2ccc(OC)c(OC)c2)cc1 was read as NR5A2 inv ag inactive, SRC1 inh inactive, NCOA3 inh inactive, NR2F2 inh inactive, SRC2 inh inactive and GalR3 antag inactive.
Screening Cc1ccc(S(=O)(=O)NCc2cccnc2)s1 returned NR5A2 inv ag inactive, SRC1 inh inactive, NCOA3 inh inactive, NR2F2 inh inactive, SRC2 inh inactive, GalR3 antag 13, GalR3 antag conf inactive and HEK-CNG parental inactive.
For CCCCC[C@@H](/C=C/C1C(=O)C=C[C@H]1C/C=C\CCCC(=O)O)OC(C)=O (some centres not stated) the results were NR5A2 inv ag inactive, SRC1 inh inactive, NCOA3 inh inactive, NR2F2 inh inactive, SRC2 inh inactive, GalR3 antag 99.9, GalR3 antag conf 98.5 and HEK-CNG parental inactive.
C[C@@H]1CN([C@@H](C)CN(C)C)C(=O)c2cc(NC(=O)Nc3ccccc3)ccc2O[C@@H](C)CCCCO[C@H]1CN(C)S(=O)(=O)c1ccc(F)cc1 was read as NR2F2 inh inactive.
`COc1ccc(NC(=O)C2Cc3c(-c4ccc(NC(C)=O)cc4)ccnc3O2)cc1OC` (configuration not stated) gave NR5A2 inv ag inactive, SRC1 inh inactive, NCOA3 inh inactive, NR2F2 inh inactive, SRC2 inh inactive and GalR3 antag inactive.
COC(=O)[C@]12C[C@H](CC(=O)NCc3cccs3)C(=O)N(Cc3ccco3)C1=C[C@H](COCc1ccccc1)O[C@@H]2C was read as NR2F2 inh inactive and SRC2 inh inactive.
Screening Fc1ccc(-[n+]2nc(Nc3ccccc3)sc2-c2c(Cl)cccc2Cl)cc1 returned NR5A2 inv ag inactive, SRC1 inh inactive, NCOA3 inh inactive, NR2F2 inh inactive, SRC2 inh inactive and GalR3 antag inactive.
O=C(C1CCN(c2cncnc2)CC1)N1CCCC1 was read as NR2F2 inh inactive and SRC2 inh inactive.
N#Cc1c(N)nc2c3c(sc(=N)c2c1N)NC(=O)CC3c1ccccc1 (configuration not stated) was read as NR5A2 inv ag inactive, SRC1 inh inactive, NCOA3 inh inactive, NR2F2 inh inactive, SRC2 inh inactive, GalR3 antag 22, GalR3 antag conf 25 and HEK-CNG parental inactive.
Screening Cc1nnc(SCC(=O)Nc2cccc(S(=O)(=O)N(C)c3ccccc3)c2)s1 returned NR5A2 inv ag inactive, SRC1 inh inactive, NCOA3 inh inactive, NR2F2 inh inactive, SRC2 inh inactive, GalR3 antag 13, GalR3 antag conf inactive and HEK-CNG parental inactive.
For COC(=O)C1=CC(=O)C=C(OC)[C@@]12Oc1cc(C)cc(OC)c1C2=O the results were NR2F2 inh inactive and SRC2 inh inactive.
Screening C=CCOC(=O)N[C@H](c1ccc(-c2ccccc2)cc1)[C@H](C)/C=C/CC(=O)OC returned NR2F2 inh inactive and SRC2 inh inactive.
`COCC(C)n1c(C)cc(C(=O)COC(=O)c2ccc3c(c2)NC(=O)CS3)c1C` (configuration not stated) gave NR5A2 inv ag inactive, SRC1 inh inactive, NCOA3 inh inactive, NR2F2 inh inactive, SRC2 inh inactive, GalR3 antag 16.9, GalR3 antag conf inactive and HEK-CNG parental inactive.
`COc1ccc(CNc2nc(S(=O)(=O)c3ccccc3)c(Cl)s2)cc1OC` gave NR5A2 inv ag inactive, SRC1 inh inactive, NCOA3 inh inactive, NR2F2 inh inactive, SRC2 inh inactive, GalR3 antag 85, GalR3 antag conf inactive and HEK-CNG parental inactive.
`Cc1nn(-c2ccccc2)c2sc(C(=O)NCc3ccc(F)cc3)cc12` gave NR2F2 inh inactive and SRC2 inh inactive.
`Cc1ccc(NC(=O)CN(C)C(=O)CCCN2C(=O)c3ccccc3C2=O)cc1` gave NR5A2 inv ag inactive, SRC1 inh inactive, NCOA3 inh inactive, NR2F2 inh inactive, SRC2 inh inactive, GalR3 antag 14, GalR3 antag conf inactive and HEK-CNG parental inactive.
`Oc1c(Br)cc(Br)cc1C=NCc1ccc(F)cc1` gave NR5A2 inv ag inactive, SRC1 inh inactive, NCOA3 inh inactive, NR2F2 inh inactive, SRC2 inh inactive, GalR3 antag 34, GalR3 antag conf inactive and HEK-CNG parental inactive.
Screening Cc1ccc(/C=C/C(=O)O)cc1S(=O)(=O)N1CCc2ccccc2C1 returned NR5A2 inv ag inactive, SRC1 inh inactive, NCOA3 inh inactive, NR2F2 inh inactive, SRC2 inh inactive, GalR3 antag 15, GalR3 antag conf inactive and HEK-CNG parental inactive.
For CCc1ccc(C(=O)CSc2ncn[nH]2)cc1 the results were NR5A2 inv ag inactive, SRC1 inh inactive, NCOA3 inh inactive, NR2F2 inh inactive, SRC2 inh inactive, GalR3 antag 54, GalR3 antag conf 22 and HEK-CNG parental inactive.
`CCn1c(=S)[nH]c2scc(-c3cccs3)c2c1=O` gave NR5A2 inv ag inactive, SRC1 inh inactive, NCOA3 inh inactive, NR2F2 inh inactive, SRC2 inh inactive and GalR3 antag inactive.
